Reference: PubChem BioAssay (NCI)
The panel holds about 83,000 compounds, 20% with a hit somewhere; the sample as a whole holds those more often.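 The endpoint reported here, percent growth, reads 100 for growth as untreated, 0 for no net growth and -100 for all cells dead.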 Calls of active or inactive are those of the source. How the source made its calls: active means growth percent below 10; inactive means the rest.

Assays:
Assay in all cases: NCI-60 one-dose screen, 48 h (100 = growth as untreated, 0 = no growth, -100 = all killed)
Settings in all cases: 10 µM unless noted
HCT-15 colon = system: HCT-15 colon
HT29 colon = system: HT29 colon
SNB-75 CNS = system: SNB-75 CNS
SNB-19 CNS = system: SNB-19 CNS
U251 CNS = system: U251 CNS
PC-3 prostate = system: PC-3 prostate
SK-MEL-5 melanoma = system: SK-MEL-5 melanoma
UACC-62 melanoma = system: UACC-62 melanoma
LOX IMVI melanoma = system: LOX IMVI melanoma
SK-MEL-28 melanoma = system: SK-MEL-28 melanoma
SK-MEL-2 melanoma = system: SK-MEL-2 melanoma
SN12C renal = system: SN12C renal
UO-31 renal = system: UO-31 renal
TK-10 renal = system: TK-10 renal
ACHN renal = system: ACHN renal
CAKI-1 renal = system: CAKI-1 renal
A498 renal = system: A498 renal
CCRF-CEM leukemia = system: CCRF-CEM leukemia
MOLT-4 leukemia = system: MOLT-4 leukemia

Measured: growth

CCn1cc(C(=O)O)c(=O)c2cc(F)c(N3CCN(S(=O)(=O)c4ccc(OC)c(OC)c4)CC3)cc21
inactive: HCT-15 colon 102% | HT29 colon 102% | SNB-75 CNS 85.5% | SNB-19 CNS 96.2% | U251 CNS 106% | PC-3 prostate 90% | SK-MEL-5 melanoma 93.5% | UACC-62 melanoma 95.2% | LOX IMVI melanoma 85.8% | SK-MEL-28 melanoma 102% | SK-MEL-2 melanoma 91.8% | SN12C renal 101% | UO-31 renal 62.1% | TK-10 renal 100% | ACHN renal 93% | CAKI-1 renal 99% | A498 renal 90.4% | CCRF-CEM leukemia 99.7% | MOLT-4 leukemia 78.9%

Cc1cc(Nc2nc(-c3ccncc3)nc3ccccc23)n[nH]1
active: SNB-75 CNS -23.4% | CAKI-1 renal -6.19% | A498 renal 4.45%
inactive: HCT-15 colon 44.2% | HT29 colon 61.3% | SNB-19 CNS 95% | U251 CNS 115% | PC-3 prostate 61% | SK-MEL-5 melanoma 89.1% | UACC-62 melanoma 55.3% | LOX IMVI melanoma 62.7% | SK-MEL-28 melanoma 69.1% | SK-MEL-2 melanoma 57.6% | SN12C renal 61.6% | UO-31 renal 33.4% | TK-10 renal 62% | ACHN renal 40.2% | CCRF-CEM leukemia 67.6% | MOLT-4 leukemia 60.5%

CC(=O)Nc1ccc(S(=O)(=O)N2C(=O)CCC2C(=O)Nc2ccc(Br)cc2)cc1 (stereo not drawn)
active: HCT-15 colon 7.48% | LOX IMVI melanoma 6.05% | CCRF-CEM leukemia 2.98% | MOLT-4 leukemia 5.48%
inactive: HT29 colon 21.4% | SNB-75 CNS 59% | SNB-19 CNS 46.1% | U251 CNS 22.2% | PC-3 prostate 17% | SK-MEL-5 melanoma 17.6% | UACC-62 melanoma 15.3% | SK-MEL-28 melanoma 50.2% | SK-MEL-2 melanoma 36.1% | SN12C renal 49.9% | UO-31 renal 21.9% | TK-10 renal 63.6% | ACHN renal 45.3% | CAKI-1 renal 32.3% | A498 renal 16.8%

CCCCCC(=O)OCc1ccccc1
inactive: HCT-15 colon 94.6% | HT29 colon 106% | SNB-75 CNS 90.3% | SNB-19 CNS 105% | U251 CNS 103% | PC-3 prostate 104% | SK-MEL-5 melanoma 104% | UACC-62 melanoma 103% | LOX IMVI melanoma 96.8% | SK-MEL-28 melanoma 113% | SK-MEL-2 melanoma 92.7% | SN12C renal 98.1% | UO-31 renal 82.7% | TK-10 renal 99.7% | ACHN renal 98.1% | CAKI-1 renal 96.5% | A498 renal 114% | MOLT-4 leukemia 86.3%

CCN(C(=O)c1cc2ccccc2[nH]1)[C@H]1CCC[C@@H](NCc2ccc(OC)cc2)C1
inactive: HCT-15 colon 81% | HT29 colon 76.2% | SNB-75 CNS 80.6% | SNB-19 CNS 91.3% | U251 CNS 101% | PC-3 prostate 88.5% | SK-MEL-5 melanoma 91.2% | UACC-62 melanoma 95.6% | LOX IMVI melanoma 89% | SK-MEL-28 melanoma 98.3% | SK-MEL-2 melanoma 100% | SN12C renal 92.2% | UO-31 renal 66% | TK-10 renal 81% | ACHN renal 94.7% | CAKI-1 renal 96% | CCRF-CEM leukemia 102% | MOLT-4 leukemia 70.2%

O=C1c2ccccc2C(=O)c2c(N=Nc3sc(=O)[nH]c3S)cccc21
inactive: HCT-15 colon 94% | HT29 colon 82.9% | SNB-75 CNS 112% | SNB-19 CNS 93.4% | U251 CNS 91.6% | PC-3 prostate 89.9% | SK-MEL-5 melanoma 93.4% | UACC-62 melanoma 88.8% | LOX IMVI melanoma 84.9% | SK-MEL-28 melanoma 110% | SK-MEL-2 melanoma 95.2% | SN12C renal 100% | UO-31 renal 88.7% | TK-10 renal 138% | ACHN renal 102% | CAKI-1 renal 96.3% | CCRF-CEM leukemia 94.8% | MOLT-4 leukemia 101%

NC(CC(N)C(=O)O)C(=O)O (stereo not drawn)
inactive: HCT-15 colon 88.4% | HT29 colon 84.4% | SNB-75 CNS 88.4% | SNB-19 CNS 108% | U251 CNS 93.8% | PC-3 prostate 92.2% | SK-MEL-5 melanoma 85% | UACC-62 melanoma 98% | LOX IMVI melanoma 99.4% | SK-MEL-28 melanoma 90.1% | SK-MEL-2 melanoma 98.6% | SN12C renal 93.8% | UO-31 renal 94.8% | TK-10 renal 110% | ACHN renal 95.7% | CAKI-1 renal 97% | A498 renal 108% | MOLT-4 leukemia 107%

COC(=O)C(CC(=O)c1ccc(-c2ccccc2)cc1)c1ccccc1 (stereo not drawn)
active: HT29 colon 6.34%
inactive: HCT-15 colon 31.3% | SNB-75 CNS 72.5% | SNB-19 CNS 75.5% | U251 CNS 71.1% | PC-3 prostate 64.4% | SK-MEL-5 melanoma 45.5% | UACC-62 melanoma 51.3% | LOX IMVI melanoma 44.9% | SK-MEL-28 melanoma 70.9% | SK-MEL-2 melanoma 69.4% | SN12C renal 64.2% | UO-31 renal 53.8% | TK-10 renal 68% | ACHN renal 41.3% | CAKI-1 renal 44.3% | A498 renal 41.7% | CCRF-CEM leukemia 49.4% | MOLT-4 leukemia 47.3%

COc1ccc(NC(=O)c2cc3ccccc3nc2Nc2cc(OC)c(OC)c(OC)c2)cc1
inactive: HCT-15 colon 36.3% | HT29 colon 64.3% | SNB-75 CNS 69.4% | SNB-19 CNS 78.9% | U251 CNS 54.2% | PC-3 prostate 57.6% | SK-MEL-5 melanoma 44.3% | UACC-62 melanoma 64.4% | LOX IMVI melanoma 52.8% | SK-MEL-28 melanoma 73.2% | SK-MEL-2 melanoma 89.2% | SN12C renal 69.7% | UO-31 renal 59.7% | TK-10 renal 90.7% | ACHN renal 53% | CAKI-1 renal 70.2% | CCRF-CEM leukemia 43.6% | MOLT-4 leukemia 49.2%

COc1ccc(/C=C2\CCCC3=C2NC(C)=NC3c2ccc(OC)c(OC)c2)cc1OC (stereo not drawn)
inactive: SNB-75 CNS 35.2% | SNB-19 CNS 60.4% | U251 CNS 18.3% | PC-3 prostate 32% | UACC-62 melanoma 10.9% | SK-MEL-28 melanoma 23% | UO-31 renal 34.3% | TK-10 renal 12.2%
active: HCT-15 colon -61.7% | HT29 colon -2.36% | SK-MEL-5 melanoma 6.23% | LOX IMVI melanoma -72.7% | SK-MEL-2 melanoma 5.93% | SN12C renal 5.95% | ACHN renal 9.82% | CAKI-1 renal 5.12% | A498 renal 5.88% | CCRF-CEM leukemia -20% | MOLT-4 leukemia -23.2%

O=C(CCCn1c2c(sc3ccccc32)c(=O)n2nnc(-c3ccccc3)c12)NCCc1cnc[nH]1
inactive: SNB-19 CNS 27.3% | A498 renal 27.2% | CCRF-CEM leukemia 38.4% | MOLT-4 leukemia 79.4%
active: HCT-15 colon -62.8% | HT29 colon -100% | SNB-75 CNS -55.1% | U251 CNS -83.2% | PC-3 prostate -84.5% | SK-MEL-5 melanoma -67.1% | UACC-62 melanoma -68.6% | LOX IMVI melanoma -49.8% | SK-MEL-28 melanoma -92% | SK-MEL-2 melanoma -90.3% | SN12C renal 1.75% | UO-31 renal -90.3% | TK-10 renal -89.4% | ACHN renal -19.4% | CAKI-1 renal -84%

CC[C@H](C)[C@H]1NC(=O)[C@@H](N[C@](C)(O)[C@@H](N)CC(C)C)[C@@H](C)OC(=O)[C@H](Cc2ccc(OC)cc2)N(C)C(=O)[C@@H]2CCCN2C(=O)[C@H](CC(C)C)NC(=O)[C@@H](C)C(=O)[C@H](C(C)C)OC(=O)C[C@@H]1O
active: HCT-15 colon 0.591% | HT29 colon -24.6% | SNB-75 CNS -11.1% | SNB-19 CNS -12.5% | U251 CNS -11.8% | PC-3 prostate 2.33% | SK-MEL-5 melanoma -56.9% | UACC-62 melanoma -42.9% | LOX IMVI melanoma -55.9% | SK-MEL-28 melanoma -13.6% | SK-MEL-2 melanoma -55.8% | SN12C renal -8.75% | UO-31 renal -19.9% | TK-10 renal -15% | ACHN renal -10.9% | CAKI-1 renal -22.1% | A498 renal -28.9% | CCRF-CEM leukemia -19% | MOLT-4 leukemia -24.8%
